# Results taken from PubChem BioAssay (NCATS).
# Records with an inconclusive call do not appear. A call without a number means that no potency is given here. Unmarked numbers belong to inactive results. Activity calls are given as the source filed them. The call rests on the fitted dose curve; in most records, active means well fitted curve in the direction sought with a large enough effect; inconclusive means small, poorly fitted or top-dose-only effect, or another doubt; inactive means no such curve, though single readings can be large; an effect the other way counts as inactive or inconclusive.
# How the values were obtained:
# CRL-7250 = normal cell line; assay: Cytotoxic Profiling of Annotated Libraries Using Quantitative High-Throughput Screening (AID 1296008); settings: Five cell lines viability, CellTiter-Glo ATP luminescence, 48-72 h; max response: active compounds read low; further: nearly all actives have a fitted effect of over 60% in size; further: potency means the concentration at half of the fitted maximal effect
# Outline: (§1)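 Compounds were pin-transferred onto cells and incubated 48 or 72 hr at 37 degree Celsius, 95% humidity. CellTiter-Glo was added, plates sat 10 min at room temperature, then ATP-coupled luminescence was imaged as the viability read-out.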
# HEK293 = assay: as above; settings: Five cell lines viability, CellTiter-Glo ATP luminescence, 48-72 h; max response: active compounds read low
# Outline: as §1
# HaCat = assay: as above; settings: Five cell lines viability, CellTiter-Glo ATP luminescence, 48-72 h; max response: active compounds read low
# Outline: as §1
# KB-3-1 = assay: as above; settings: Five cell lines viability, CellTiter-Glo ATP luminescence, 48-72 h; max response: active compounds read low
# Outline: as §1
# NIH3T3 [1] = assay: as above; settings: Five cell lines viability, CellTiter-Glo ATP luminescence, 48-72 h; max response: active compounds read low
# Outline: as §1
# NIH3T3 [2] = assay: qHTS assay to identify novel small-molecules to repurpose for Merkel cell carcinoma treatment (AID 1296009); settings: MCC and control cell lines, CellTiter-Glo viability, 72 h; at 44.8 µM (top of the series) unless noted; further: nearly all actives have a fitted effect of over 60% in size
# Outline: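 Luminescence from CellTiter-Glo, read 10 min after addition at room temperature, reported viability following a 72 hr, 37 degree celsius treatment with NPC or MIPE compounds in titration; values normalized to plate controls.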
# C33A = assay: Primary qHTS to identify gynecologic anti-cancer compounds using libraries of approved drugs and bioactive compounds (AID 1345084); settings: Gynecologic cancer cell panel viability, ATPlite luminescence, 48 h; series mostly up to 57.5 µM; further: nearly all actives have a fitted effect of over 55% in size
# Outline: (§2)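 In this quantitative HTS, cell killing is estimated from loss of ATP-dependent luciferase light. Cells see five compound concentrations over a 48 h exposure.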
# CAOV3 = assay: as above; settings: Gynecologic cancer cell panel viability, ATPlite luminescence, 48 h; series mostly up to 57.5 µM
# Outline: as §2
# CASKI = assay: as above; settings: Gynecologic cancer cell panel viability, ATPlite luminescence, 48 h; series mostly up to 57.5 µM
# Outline: as §2
# Es-2 = assay: as above; settings: Gynecologic cancer cell panel viability, ATPlite luminescence, 48 h; series mostly up to 57.5 µM
# Outline: as §2
# HeLa = assay: as above; settings: Gynecologic cancer cell panel viability, ATPlite luminescence, 48 h; series mostly up to 57.5 µM
# Outline: as §2
# Hek293T = assay: as above; settings: Gynecologic cancer cell panel viability, ATPlite luminescence, 48 h, control line for the selectivity index; series mostly up to 57.5 µM
# Outline: as §2
# JEG-3 = assay: as above; settings: Gynecologic cancer cell panel viability, ATPlite luminescence, 48 h; series mostly up to 57.5 µM
# Outline: as §2
compound,measurement,setting,value
COC(=O)[C@H](O)[C@H]1C(C)(C)[C@H](OC(C)=O)[C@@]2(O)C(=O)[C@]1(C)C1CC[C@]3(C)C(CC(=O)O[C@H]3c3ccoc3)[C@]13O[C@@H]32 (stereo partly specified),outcome,CRL-7250,inactive
same,max response,HEK293,-3.86%
same,max response,HaCat,4.44%
same,max response,KB-3-1,-6.4%
same,outcome,NIH3T3 [1],inactive
same,outcome,NIH3T3 [2],inactive [at 17.4 µM]
same,Potency,C33A,inactive
same,Potency,CAOV3,inactive
same,outcome,CASKI,inactive
same,Potency,Es-2,inactive
same,Potency,HeLa,inactive
same,Potency,Hek293T,inactive
same,Potency,JEG-3,inactive
CCC(C)/C=C(C)/C=C/C1=CC2=CC(=O)C(C)(O)C(OC(C)=O)C2CO1 (stereo unspecified),outcome,CRL-7250,inactive
same,max response,HEK293,-22.7%
same,max response,HaCat,4.74%
same,max response,KB-3-1,-4.84%
same,outcome,NIH3T3 [1],inactive
same,outcome,NIH3T3 [2],inactive
same,Potency,C33A,inactive
same,Potency,CAOV3,inactive
same,outcome,CASKI,inactive
same,Potency,Es-2,inactive
same,Potency,HeLa,inactive
same,Potency,Hek293T,inactive
same,Potency,JEG-3,inactive
CC(=O)NCC1CN(c2ccc(-c3ccc(CNCc4cn[nH]n4)cc3)c(F)c2)C(=O)O1 (stereo unspecified),max response,CRL-7250,0.231%
same,Potency,HEK293,1.3 µM (active)
same,max response,HaCat,1.71%
same,max response,KB-3-1,-15.8%
same,outcome,NIH3T3 [1],inactive
same,outcome,NIH3T3 [2],inactive
same,Potency,C33A,inactive
same,Potency,CAOV3,inactive
same,outcome,CASKI,inactive
same,Potency,Es-2,inactive
same,Potency,HeLa,inactive
same,Potency,Hek293T,inactive
same,Potency,JEG-3,inactive
COc1ccc(CCC(=O)c2c(O)cc(O[C@@H]3O[C@H](CO)[C@@H](O)[C@H](O)[C@H]3O[C@@H]3O[C@@H](C)[C@H](O)[C@@H](O)[C@H]3O)cc2O)cc1O,max response,CRL-7250,-2.32%
same,max response,HEK293,0.838%
same,max response,HaCat,4.19%
same,outcome,KB-3-1,inactive
same,outcome,NIH3T3 [1],inactive
same,outcome,NIH3T3 [2],inactive
same,Potency,C33A,inactive
same,Potency,CAOV3,inactive
same,outcome,CASKI,inactive
same,Potency,Es-2,inactive
same,Potency,HeLa,inactive
same,Potency,Hek293T,inactive
same,Potency,JEG-3,inactive
COC(=O)C1=CO[C@@H](O[C@@H]2O[C@H](CO)[C@@H](O)[C@H](O)[C@H]2O)[C@@H]2[C@@H](C)[C@@H](OC(=O)/C=C/c3ccccc3)[C@@H](O)[C@H]12,max response,CRL-7250,-5.94%
same,max response,HEK293,-9.01%
same,max response,HaCat,-9.9%
same,outcome,KB-3-1,inactive
same,outcome,NIH3T3 [1],inactive
same,outcome,NIH3T3 [2],inactive [at 17.4 µM]
same,Potency,C33A,inactive
same,Potency,CAOV3,inactive
same,outcome,CASKI,inactive
same,Potency,Es-2,inactive
same,Potency,HeLa,inactive
same,Potency,Hek293T,inactive
same,Potency,JEG-3,inactive
C=C[C@H]1[C@H](O[C@@H]2O[C@H](CO)[C@@H](O)[C@H](O)[C@H]2O)OC=C(C(=O)OC)[C@H]1CC=O,max response,CRL-7250,3.16%
same,max response,HEK293,-0.876%
same,max response,HaCat,4.35%
same,outcome,KB-3-1,inactive
same,outcome,NIH3T3 [1],inactive
same,outcome,NIH3T3 [2],inactive
same,Potency,C33A,inactive
same,Potency,CAOV3,inactive
same,outcome,CASKI,inactive
same,Potency,Es-2,inactive
same,Potency,HeLa,inactive
same,Potency,Hek293T,inactive
same,Potency,JEG-3,inactive
CC1(C)CC[C@]2(C(=O)O)CC[C@]3(C)C(=CCC4[C@@]5(C)C(=O)C[C@H](O)[C@@](C)(CO)C5CC[C@]43C)[C@@H]2C1 (stereo partly specified),max response,CRL-7250,-2.6%
same,max response,HEK293,3.17%
same,max response,HaCat,-1.1%
same,max response,KB-3-1,8.25%
same,outcome,NIH3T3 [1],inactive
same,outcome,NIH3T3 [2],inactive [at 17.4 µM]
same,Potency,C33A,inactive
same,Potency,CAOV3,inactive
same,outcome,CASKI,inactive
same,Potency,Es-2,inactive
same,Potency,HeLa,inactive
same,Potency,Hek293T,inactive
same,Potency,JEG-3,inactive
COc1ccc(/C=C/C(=O)O[C@@H]2[C@@H](OC(C)=O)[C@@H](OC(C)=O)[C@H](O[C@H]3[C@@H]4C=CO[C@@H](O[C@@H]5O[C@H](CO)[C@@H](O)[C@H](O)[C@H]5O)[C@@H]4[C@@]4(CO)O[C@@H]34)O[C@H]2C)cc1,outcome,CRL-7250,inactive
same,max response,HEK293,-1.95%
same,max response,HaCat,0.723%
same,max response,KB-3-1,2.76%
same,outcome,NIH3T3 [1],inactive
same,outcome,NIH3T3 [2],inactive [at 17.4 µM]
same,Potency,C33A,inactive
same,Potency,CAOV3,inactive
same,outcome,CASKI,inactive
same,Potency,Es-2,inactive
same,Potency,HeLa,inactive
same,Potency,Hek293T,inactive
same,Potency,JEG-3,inactive
CC1(C)CC[C@]2(C(=O)O[C@@H]3O[C@H](CO[C@@H]4O[C@H](CO)[C@@H](O)[C@H](O)[C@H]4O)[C@@H](O)[C@H](O[C@@H]4O[C@H](CO)[C@@H](O)[C@H](O)[C@H]4O)[C@H]3O)CC[C@]3(C)C(=CCC4[C@@]5(C)CC[C@H](O[C@@H]6OC[C@@H](O)[C@H](O)[C@H]6O)[C@@](C)(C(=O)O)C5CC[C@]43C)[C@@H]2C1 (stereo partly specified),outcome,CRL-7250,inactive
same,max response,HEK293,-19.5%
same,max response,HaCat,-27.8%
same,outcome,KB-3-1,inactive
same,outcome,NIH3T3 [1],inactive
same,outcome,NIH3T3 [2],inactive [at 9.27 µM]
same,"activity change, negative = cytotoxicity",C33A,0.217% [at 11.6 µM]
same,"activity change, negative = cytotoxicity",CAOV3,15.5% [at 11.6 µM]
same,"activity change, negative = cytotoxicity",CASKI,9.7% [at 11.6 µM]
same,"activity change, negative = cytotoxicity",Es-2,-1.43% [at 11.6 µM]
same,"activity change, negative = cytotoxicity",HeLa,13.2% [at 11.6 µM]
same,"activity change, negative = cytotoxicity",Hek293T,2.76% [at 11.6 µM]
same,"activity change, negative = cytotoxicity",JEG-3,2.05% [at 11.6 µM]
CC(C)(OC1OC(CO)C(O)C(O)C1O)C1CCC(O)(CO)C2CC(=O)C(C)(O)C2C1 (stereo unspecified),outcome,CRL-7250,inactive
same,max response,HEK293,-8.37%
same,max response,HaCat,0.066%
same,max response,KB-3-1,2.59%
same,outcome,NIH3T3 [1],inactive
same,outcome,NIH3T3 [2],inactive [at 17.4 µM]
same,Potency,C33A,inactive
same,Potency,CAOV3,inactive
same,outcome,CASKI,inactive
same,Potency,Es-2,inactive
same,Potency,HeLa,inactive
same,Potency,Hek293T,inactive
same,Potency,JEG-3,inactive
Fc1cccc(CN(C2=NCCN2)c2c(Cl)cccc2Cl)c1,max response,CRL-7250,-5.57%
same,max response,HEK293,-13.5%
same,max response,HaCat,0.445%
same,max response,KB-3-1,5.56%
same,outcome,NIH3T3 [1],inactive
same,outcome,NIH3T3 [2],inactive
same,Potency,C33A,inactive
same,Potency,CAOV3,inactive
same,outcome,CASKI,inactive
same,Potency,Es-2,inactive
same,Potency,HeLa,inactive
same,Potency,Hek293T,inactive
same,Potency,JEG-3,inactive
CC1(C)CC[C@]2(C(=O)O[C@@H]3O[C@H](CO)[C@@H](O)[C@H](O)[C@H]3O)CC[C@]3(C)C(=CCC4[C@@]5(C)C[C@@H](O)[C@H](O)[C@@](C)(CO)C5[C@H](O)C[C@]43C)C2[C@@H]1O (stereo partly specified),outcome,CRL-7250,inactive
same,max response,HEK293,-12.5%
same,max response,HaCat,1.4%
same,outcome,KB-3-1,inactive
same,outcome,NIH3T3 [1],inactive
same,outcome,NIH3T3 [2],inactive [at 17.4 µM]
same,Potency,C33A,inactive
same,Potency,CAOV3,inactive
same,outcome,CASKI,inactive
same,Potency,Es-2,inactive
same,Potency,HeLa,inactive
same,Potency,Hek293T,inactive
same,Potency,JEG-3,inactive
